By remaining activity is commonly meant the signal under treatment as a percentage of the control signal. As a reminder, the inhibition is the change of the read-out against control, counted positive when it falls.

Experiment [1] concerns Aerobactin synthetase IucA (Klebsiella pneumoniae). Kind of experiment: IucA aerobactin synthetase inhibitors, biochemical, Tocris library, absorbance (AID 1345561).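 Note: 100% = enzyme without compound and 0% = no enzyme.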 The settings on record: purified IucA enzyme assay, absorbance (OD) read-out; stronger effect = lower value;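 tested at 8 µM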.
Experiment [2] in a line: sensitizers of A549 cells to miR-34 induction, primary screen, imaging, A549 dox-inducible miR-34, nuclei and caspase counts (AID 1347080;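 active = compounds whose cell count with miR-34 switched on is under 0.7 times the count with it off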). The settings on record: A549 miR-34 inducible, Hoechst nuclei count, 48 h.
Experiment [3] in a line: survival rescue of mitochondrial mutant cells in low glucose, primary screen, MELAS cybrids, Rieske KO mouse fibroblasts, CellTiter-Glo (AID 1508586;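 active = mean z-score across replicates of 1.96 or higher in either the MELAS or the Rieske mutant cell line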;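 note: z relative to plate mean and SD of compound and empty wells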).
Experiment [4] can be described thus: viability rescue of complex I mutant cybrids, primary screen, cell-based, galactose medium, ATP luminescence (AID 1645843;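 active = z-score of at least 1.8 in each of two replicates, scored against plate mean and spread of sample wells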;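 note: positive z means more ATP and so rescue of galactose-driven cybrid death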). The conditions noted are these: complex I mutant cybrid cells, 72 h, stronger effect = higher value.
The nature of experiment [5]: inhibitors of Cryptococcus chitosan production, flow cytometry, Cibacron Brilliant Red staining (AID 1347148).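 Note: compound exposure lasted three days at 37 degrees C.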 The settings on record: Cryptococcus neoformans chitosan, stronger effect = lower value; at 10 µM unless noted.
The test system of experiment [6] is Hepatitis C virus NS3 helicase. The experiment can be described thus: HCV NS3 helicase inhibitors, primary screen, biochemical, fluorescence polarization, LOPAC1280 library (AID 687035; in the data active = inhibition above about 37%). The settings on record: Purified HCV NS3 helicase, Cy5-dT15 ssDNA binding fluorescence polarization; stronger effect = higher value; concentration not given here.
Experiment [7] in a line: Cy5 fluorescence quenching or enhancement artefacts, artefact control for HCV NS3 helicase inhibitor project, biochemical, LOPAC1280 (AID 687037). The conditions noted are these: Cy5-DNA-NS3h complex fluorescence interference counterscreen. (In general: The purpose of a counterscreen is to sort out artefacts and off-target activity.)
In experiment [8] the target is Mitogen-activated protein kinase 7 (Homo sapiens) (UniProt Q13164). Kind of experiment: ERK5 transactivation activators in reporter cells, primary screen, cell-based, HTS (AID 1508626;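 active = luciferase signal above three times the same-plate solvent-only control wells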;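 note: luciferase driven by Gal4-ERK5 fusion binding five Gal4 sites before minimal TATA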). The settings on record: HeLa Gal4-ERK5 transactivation, 18 h, at 5 µM, stronger effect = higher value.
A short description of experiment [9]: circadian clock period modulators, cell-based, LOPAC library, luminescence reporter (AID 2774).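 Note: values are relative to mean of DMSO wells on each plate.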 The conditions noted are these: circadian reporter cells, at 7 µM, actives lie on both sides.
Experiment [10] in a line: modifiers of HSF1 nuclear foci, imaging, Selleck Cancer Library (AID 1347162; in the data active = plate-normalised HSF1 focus index below about 0.46). The settings on record: human cells, at 10 µM; SSMD: measured here: HSF1 foci SSMD mean; cell count: measured here: cell number; plate-normalised HSF1 focus index: stronger effect = lower value.
Setting [11] is: stronger effect = lower value, cell number ratio, induced over uninduced.
Setting [12] is: measured here: relative caspase fold change +Dox/-Dox.
The mark [13] stands for this setting: measured here: total cells with miR-34 induction, stronger effect = lower value.
Where [14] appears, read: measured here: total cells without miR-34 induction.
The mark [15] stands for this setting: MELAS cybrid survival, CellTiter-Glo 48 h, stronger effect = higher value.
The mark [16] stands for this setting: Rieske KO mouse fibroblast survival, CellTiter-Glo 72 h.

Several values for one entry are separate records, joined by “and”; a condition that tells them apart may be missing. Equal entries are not always repeated. Activity calls are given as the source filed them. Unless noted, the rule behind the calls is not given here.

Mitogen-activated protein kinase 7 (Homo sapiens), sequence (Q13164 whole entry, looked up, the tested form may be a part): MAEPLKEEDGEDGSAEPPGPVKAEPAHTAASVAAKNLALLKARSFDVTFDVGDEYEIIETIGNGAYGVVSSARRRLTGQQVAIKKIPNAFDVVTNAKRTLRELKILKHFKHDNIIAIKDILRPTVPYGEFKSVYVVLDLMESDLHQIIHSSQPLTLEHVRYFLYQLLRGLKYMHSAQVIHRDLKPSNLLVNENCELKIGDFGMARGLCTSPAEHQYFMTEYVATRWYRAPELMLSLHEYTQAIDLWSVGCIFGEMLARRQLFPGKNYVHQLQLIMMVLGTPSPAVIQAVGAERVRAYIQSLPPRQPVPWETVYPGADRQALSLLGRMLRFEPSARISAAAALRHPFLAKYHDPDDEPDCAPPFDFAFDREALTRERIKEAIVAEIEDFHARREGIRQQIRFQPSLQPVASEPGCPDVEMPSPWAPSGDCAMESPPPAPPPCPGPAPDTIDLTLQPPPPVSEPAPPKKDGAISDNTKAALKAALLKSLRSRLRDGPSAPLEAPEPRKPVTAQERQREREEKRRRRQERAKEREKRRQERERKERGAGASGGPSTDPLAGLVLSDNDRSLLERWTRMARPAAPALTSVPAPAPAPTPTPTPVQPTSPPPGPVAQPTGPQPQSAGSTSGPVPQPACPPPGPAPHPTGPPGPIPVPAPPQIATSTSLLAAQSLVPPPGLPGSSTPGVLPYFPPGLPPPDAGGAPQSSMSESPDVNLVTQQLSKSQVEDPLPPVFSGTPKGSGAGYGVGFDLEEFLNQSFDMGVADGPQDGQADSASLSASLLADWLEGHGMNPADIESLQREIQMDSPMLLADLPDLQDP

For the compound `Cc1ccc(Sc2cncc3sc(C(N)=O)cc23)cc1`, in experiment [1], the remaining activity is 99.8% (inactive). The fold change in experiment [2] (setting [11]) is 0.867 (inactive) and 0.873 (inactive); in experiment [2] (setting [12]), 2.32 and 1.58. Moreover, the cell count in experiment [2] (setting [13]) was 7640 and 7700; in experiment [2] (setting [14]) it was 8800 and 8820. Further, the results for the z-score in experiment [3] (setting [15]), in experiment [3] (setting [16]) and in experiment [4] were -0.504 (inactive), -0.347 and -0.625 (inactive), respectively.

In the case of `COC(=O)C1=C(C)NC(C)=C([N+](=O)[O-])[C@H]1c1ccccc1C(F)(F)F`, in experiment [1], the remaining activity was 113% (inactive). The fold change in [2] (setting [11]) was 0.834 (inactive); in experiment [2] (setting [12]) it was 1.13. Besides, the cell count in experiment [2] (setting [13]) stood at 7130; in experiment [2] (setting [14]), 8550. For the same compound, in [5], the fold fluorescence was 5.36 [at 140.3 µM] (inactive). The z-score in experiment [4] is -0.645 (inactive).

For `O=C1C(=O)N(Cc2ccc(Cl)c(Cl)c2)c2ccccc21`, the remaining activity in [1] is 89.3% (inactive). The fold change in [2] (setting [11]) is 0.946 (inactive) and 0.932 (inactive); in [2] (setting [12]), 0.72 and 1.49. Besides, the cell count in [2] (setting [13]) was 8180 and 7960; in experiment [2] (setting [14]), 8650 and 8540. The figures for the z-score in experiment [3] (setting [15]), in [3] (setting [16]) and in [4] were -0.161 (inactive), -0.14 and -0.685 (inactive), respectively.

Take `BrC1C(Br)C(Br)C(Br)C(Br)C1Br` (stereo unspecified): the remaining activity in experiment [1] is 107% (inactive). Moreover, the fold change in [2] (setting [11]) is 1.04 (inactive); in [2] (setting [12]), 1.17. For the same compound, the cell count in experiment [2] (setting [13]) turned out to be 7970; in experiment [2] (setting [14]), 7680. Moreover, in [4], the z-score is -0.62 (inactive).

Consider `C1CCC(N=C(NC23CC4CC(CC(C4)C2)C3)N2CCOCC2)CC1`, for which, in experiment [6], the inhibition was -4% (inactive). Besides, the fluorescence ratio (interference) in experiment [7] is 1 (inactive). Further, in experiment [1], the remaining activity was 116% (inactive). Further, the values for the fold change in experiment [2] (setting [11]) and in [2] (setting [12]) were 0.989 (inactive) and 0.888, respectively. In addition, the cell count in [2] (setting [13]) amounted to 8260; in experiment [2] (setting [14]) it was 8350. The fold fluorescence in [5] is 11.7 [at 130.9 µM] (inactive). The z-score in experiment [4] is -0.33 (inactive).

Consider `CC(=O)O[C@@H]1C[C@H]2C(C)(C)C(=O)C=C[C@]2(C)[C@H]2CC[C@@]3(C)[C@H](c4ccoc4)OC(=O)[C@H]4O[C@]43[C@@]21C`, for which the remaining activity in experiment [1] is 103% (inactive). In addition, the fold change was 0.935 (inactive) in experiment [2] (setting [11]) and 1.22 in experiment [2] (setting [12]). For the same compound, the cell count was found to be 4410 in experiment [2] (setting [13]) and 4720 in experiment [2] (setting [14]). Also, the luciferase signal in experiment [8] was 96 AU (inactive). In addition, the z-score in [4] is -0.435 (inactive).

For `CN(C)CCCCSC(=N)N`, the period change in experiment [9] was 0.15 h (inactive). In experiment [1], the remaining activity was 110% (inactive). For the same compound, the values for the fold change in [2] (setting [11]) and in experiment [2] (setting [12]) were 0.981 (inactive) and 0.637, respectively. In addition, the cell count in [2] (setting [13]) turned out to be 8600; in [2] (setting [14]) it was 8770; in experiment [10], 6740. The compound further showed an SSMD in experiment [10] of 1.03. Further, in experiment [10], the plate-normalised HSF1 focus index was 1.06 (inactive). The z-score in experiment [4] is 0.38 (inactive).

`N#C/C(=C\c1ccc(O)c(O)c1)C(=O)OCCc1cccs1`: the remaining activity in [1] was 110% (inactive). Also, the figures for the fold change in experiment [2] (setting [11]) and in [2] (setting [12]) were 0.871 (inactive) and 1.36, respectively. Moreover, the cell count in experiment [2] (setting [13]) is 8430; in experiment [2] (setting [14]) it was 9690. The z-score in experiment [4] was -0.59 (inactive).

On to `OC[C@H]1O[C@@H](n2cnc3c(NC4CCCC4)nc(Cl)nc32)[C@H](O)[C@@H]1O`, for which, in experiment [1], the remaining activity was 122% (inactive). Moreover, the fold change is 0.891 (inactive) in experiment [2] (setting [11]) and 0.662 in experiment [2] (setting [12]). For the same compound, the results for the cell count in experiment [2] (setting [13]) and in experiment [2] (setting [14]) were 8890 and 9980, respectively. In addition, the z-score in experiment [4] was 0.55 (inactive).

Consider `COc1cc(NC(=O)c2ccccn2)ccc1Cl`, for which, in experiment [1], the remaining activity was 122% (inactive). The fold change is 1.03 (inactive) and 0.942 (inactive) in experiment [2] (setting [11]); 0.59 and 1.55 in experiment [2] (setting [12]). In addition, the cell count is 7300 and 8170 in experiment [2] (setting [13]); 7110 and 8670 in experiment [2] (setting [14]). In addition, the figures for the z-score in experiment [3] (setting [15]), in experiment [3] (setting [16]) and in experiment [4] were 0.202 (inactive), 0.293 and 1.19 (inactive), respectively.

Take `CCCCCCN(CCCCCC)C(=O)Cc1c(-c2ccc(Cl)cc2)[nH]c2ccc(Cl)cc12`: in experiment [1], the remaining activity is 102% (inactive). In addition, the fold change was 0.89 (inactive) in experiment [2] (setting [11]) and 0.984 in [2] (setting [12]). The values for the cell count in experiment [2] (setting [13]) and in experiment [2] (setting [14]) were 5700 and 6410, respectively. The z-score in experiment [4] was -1.19 (inactive).

Values taken from PubChem BioAssay.
